{
  "source": "PubChem BioAssay (NCATS)",
  "note": "Inconclusive results are not listed. A number with no mark means an inactive call. Activity calls are given as the source filed them. Calls come from the whole dose curve; as a rule, active = well fitted activation curve with a large enough effect; inconclusive = small, poorly fitted or top-dose-only effect, or effect the other way; inactive = flat fitted curve, though single readings scatter. Peptide text beside a SMILES is read from it.",
  "data": [
    {"experiment": "Cellular Toxicity (caspase-3) NIH 3T3 (AID 666)", "details": "NIH 3T3 caspase-3 activation, apoptosis/toxicity, 0% DMSO, 100% is 100 µM tamoxifen; series mostly up to 92.2 µM; caspase-3 activation: at the top concentration", "description": "NIH Chemical Genomics Center [NCGC]\nNIH Molecular Libraries Screening Centers Network [MLSCN]\nNational Institutes of Environmental Health Sciences [NIEHS]\nNational Toxicology Program [NTP]\nWe have developed a 1536-well cell-based assay for quantitative high throughput screening (qHTS) against a number of cell lines to determine in vitro caspase 3/7 of small molecules. This particular assay uses the NIH 3T3 cell line which is derived from mouse fibroblasts.\nNCGC Assay Protocol Summary:\nThe Caspase-Glo 3/7 assay (Promega) is a homogeneous method to measure caspase-3 and caspase-7 activities in cultured cells. The quantitation of caspase 3/7 activity is based on the cleavage of a peptide-aminoluciferin substrate. After caspase cleaves the substrate the free aminoluciferin is liberated and serves as the substrate of luciferase, which generates the light. The luminescent signal is proportional to amount of caspase 3/7 activity present.\nUsing the Caspase-Glo 3/7 assay, the amount of caspase 3/7 activity was measured in the NIH 3T3 cell line with complete culture medium following compound treatment for 16 hours. The assay was performed in opaque white 1536-well plates. In the screen, tamoxifen and doxorubicin were used as positive controls. Library compounds were measured for their ability to cause the activation of caspase 3/7 in the cell line, as reflected by an increase in luminescence signal, in a concentration-dependent manner. Data were normalized to the controls for basal activity (DMSO only) and 100% stimulation (100 uM tamoxifen). AC50 values were determined from concentration-response data modeled with the standard Hill equation.\nqHTS protocol for caspase 3/7 assay in NIH 3T3 cells\n[Step] [Parameter] [Value] [Description]\n1. Reagent; 5 uL; 1000 NIH 3T3 cells/well\n2. Time; 5 hr; 37 °C incubation\n4. Controls; 23 nL; Tamoxifen 0.23 uM to 100 uM & Doxorubicin 7.0 pM to 100 uM\n5. Time; 16 hr; 37 °C incubation\n6. Reagent; 5 uL; Caspase-Glo 3/7 reagent\n7. Time; 20 min; Room Temperature\n8. Detection; Luminescence; Viewlux plate reader\nKeywords: caspase 3/7, apoptosis, NIH 3T3 cell line, luminescence, NTPHTS, NTPHTS_NCGC, NIEHS, EPA, DSSTox, MLSMR, MLSCN, NIH Roadmap, qHTS, NCGC", "units": {"caspase-3 activation": "%"}, "values": [
      {"smiles": "CCCCC(CC)COC(=O)C(C#N)=C(c1ccccc1)c1ccccc1", "note": "(stereo unspecified)", "caspase-3 activation": -1.57},
      {"smiles": "CS(=O)(=O)OCCCCOS(C)(=O)=O", "outcome": "inactive"},
      {"smiles": "CCc1nc(N)nc(N)c1-c1ccc(Cl)cc1", "caspase-3 activation": 4.95},
      {"smiles": "NS(=O)(=O)c1cc(C(=O)O)c(NCc2ccco2)cc1Cl", "caspase-3 activation": 1.47},
      {"smiles": "COC(=O)[C@H](Cc1ccccc1)NC(=O)[C@@H](N)CC(=O)O", "note": "(H-Asp-Phe-OMe)", "caspase-3 activation": 3.17},
      {"smiles": "CCCc1cc(=O)[nH]c(=S)[nH]1", "caspase-3 activation": 4.93},
      {"smiles": "CC(=O)Nc1ccc(O)cc1", "caspase-3 activation": -2.94},
      {"smiles": "Cc1ccc(C)c(OCCCC(C)(C)C(=O)O)c1", "caspase-3 activation": -6.44},
      {"smiles": "CN(C)c1ccc2nc3ccc(=[N+](C)C)cc-3sc2c1", "caspase-3 activation": -25.2},
      {"smiles": "Nc1ccc(S(N)(=O)=O)cc1", "caspase-3 activation": -0.664},
      {"smiles": "COc1c2occc2cc2ccc(=O)oc12", "caspase-3 activation": -0.562}
    ]}
  ]
}
